Test results reported in PubChem BioAssay (NCATS).
Where “and” joins values, the source holds several entries; their conditions need not be identical. Identical values can stand only once. Records with an inconclusive call do not appear. Calls of active or inactive are those of the source. Calls come from the whole dose curve; as a rule, active = well fitted cell-killing curve with a large enough effect; inconclusive = small, poorly fitted or top-dose-only effect; inactive = flat fitted curve, though single readings scatter.

Assay: Cell Viability - Mesenchymal (AID 546);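 note: cells exposed to compound for 40 hours before reading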;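 for activity change, negative = cytotoxicity: 0% = DMSO only and -100% = 100 µM tamoxifen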
Conditions: mesenchymal cells viability, qHTS; activity change, negative = cytotoxicity: at 91.7 µM (top of the series)
Description: NIH Chemical Genomics Center [NCGC]
NIH Molecular Libraries Screening Centers Network [MLSCN]
National Institutes of Environmental Health Sciences [NIEHS]
National Toxicology Program [NTP]
We have developed a 1536-well cell-based assay for quantitative high throughput screening (qHTS) against a number of cell lines to determine in vitro cytotoxicity of small molecules. This particular assay uses the kidney mesenchymal cell line which is derived from normal human renal glomeruli.
NCGC Assay Protocol Summary:
The CellTiter-Glo luminescent cell viability assay (Promega) is a homogeneous method to measure the number of viable cells in culture. The end point readout of this assay is based on quantitation of intracellular ATP, an indicator of metabolic activity, using the luciferase reaction. Luciferase catalyzes the oxidation of beetle Luciferin to oxyluciferin and light in the presence of ATP. The luminescent signal is proportional to amount of ATP present.
Using the CellTiter-Glo luminescent cell viability assay, the amount of cellular ATP was measured in the kidney mesenchymal cell line with complete culture medium following compound treatment for 40 hours. The assay was performed in opaque white Kalypsys 1536-well plates. In the screen, tamoxifen and doxorubicin were used as positive controls. Library compounds were measured for their ability to cause acute toxicity in the cell line, as reflected by a decrease in intracellular ATP levels, in a concentration-dependent manner. […] AC50 values were determined from concentration-response data modeled with the standard Hill equation.
qHTS protocol for CellTiter Glo kidney mesenchymal cells cellular assay
[Step] [Parameter] [Value] [Description]
1. Reagent; 5 uL; 1000 kidney mesenchymal cells/well
2. Time; 5 hr; 37 °C incubation
4. Controls; 23 nL; Tamoxifen 0.34 uM to 100 uM & Doxorubicin 0.02 nM to 100 uM
5. Time; 40 hr; 37 °C incubation
6. Reagent; 5 uL; CellTiter Glo reagent
7. Time; 20 min; Room Temperature
8. Detection; Luminescence; Viewlux plate reader
Keywords: cell viability, cytotoxicity, Kidney mesenchymal cell line, luminescence, NTPHTS, NTPHTS_NCGC, NIEHS, EPA, DSSTox, MLSMR, MLSCN, NIH Roadmap, qHTS, NCGC
Potency is the fitted concentration of half-maximal effect.

Compound	activity change, negative = cytotoxicity	Potency
Nc1ccc(Cl)cc1Cl	2.81% (inactive)	
CCO	-1.16% (inactive)	
C=Cc1ccccc1Cl	4.39% (inactive)	
O=NO	-3.1% (inactive) and 3.16% (inactive)	
Cc1ccc(N)c([N+](=O)[O-])c1	5.43% (inactive)	
COC(=O)CCCCC(=O)OC	1.32% (inactive)	
CCO[Si](CCCN)(OCC)OCC	-8.88% (inactive)	
COCC(=O)O	2.06% (inactive)	
C/C=C\c1ccc(OC)cc1	-1.47% (inactive)	
COC(=O)c1ccc(C=O)cc1	-7.99% (inactive)	
C=CC(=C)CCC=C(C)C	-3.53% (inactive)	
ClCCCl	8.24% (inactive)	
O=S(=O)(O)c1ccccc1	0.153% (inactive)	
c1ccc2c(c1)c1cccc3ccc4cccc2c4c31	2.17% (inactive)	
S=C1NC=NC2N=CNC12 (stereo not given)		501 nM (active)
Cc1ccc([N+](=O)[O-])c(C)c1	1.9% (inactive)	
CCCCCCCCCCCCCCC1CO1 (stereo not given)	2.08% (inactive)	
O=C(O)c1ccc(O)cc1O	5.57% (inactive) and 9.36% (inactive)	
C[C@H](CCC(=O)O)[C@H]1CC[C@H]2[C@@H]3CC[C@@H]4C[C@H](O)CC[C@]4(C)[C@H]3CC[C@]12C	15.4% (inactive)	
O=C(O)c1ccccc1	4.89% (inactive)	

Compound	activity change, negative = cytotoxicity	Potency
COc1ccc2nc(N)sc2c1	-1.25% (inactive)	
c1ccc2scnc2c1	-5.46% (inactive)	
CCCCOCCO	1.27% (inactive) and 8.74% (inactive)	
CCCCCCCCCCCCCC(=O)O	1.41% (inactive)	
O=C(/C=C/c1ccc(O)c(O)c1)O[C@@H](C(=O)O)[C@@H](OC(=O)/C=C/c1ccc(O)c(O)c1)C(=O)O	11% (inactive)	
c1ccccc1	7.51% (inactive) and 0.0243% (inactive)	
CC(C)=CCCC(C)CCO (stereo not given)	5.35% (inactive)	
COc1c2ccoc2cc2oc(=O)ccc12	-14.2% (inactive)	
O=C(O)CC(C(=O)O)C(CC(=O)O)C(=O)O (stereo not given)	-11.1% (inactive)	
C=CCc1ccc(OC)c(OC)c1	-7.19% (inactive)	
C=C(C)C1CC=C(C)C(O)C1 (stereo not given)	2.7% (inactive)	
CN(C)C=O	4.53% (inactive) and 11.4% (inactive)	
CN(C)CCCCCCN(C)C	10.5% (inactive)	
CC1=C2[C@H](/C=C(\C)C(=O)O)CC[C@@H](C)[C@H]2CC1	9.76% (inactive)	
COc1ccc(/C=C/c2cc(OC)cc(=O)o2)cc1	-3.53% (inactive)	
CC12CCC(CC1=O)C2(C)C (stereo not given)	-11.1% (inactive)	
CC(=O)OC/C=C(\C)CCC=C(C)C	8.38% (inactive)	
C=CC(=O)OCCOCCOCCOCCOC(=O)C=C	-89.5% (active) and -83.9% (active)	
CCCCC(CC)CN (stereo not given)	-2.68% (inactive) and 2.84% (inactive)	
Nc1ccc(S(=O)(=O)O)cc1	9.75% (inactive)	
